{"source": "PubChem BioAssay AID1006", "about": "(Sanford-Burnham Center for Chemical Genomics, 2008)", "note": "Out of some 200,000 compounds screened, about 3,000 (1.5%) were called active. Only a selection was taken, and actives are over-represented in it overall. Values without a mark were called inactive.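 The calls were made as follows: active = inhibition above about 50% when tested at 10 µM (limit read from the data); inactive = the rest.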"}
{"target": "Luciferin 4-monooxygenase (Photinus pyralis) (UniProt P08659)", "sequence (P08659 whole entry, looked up)": "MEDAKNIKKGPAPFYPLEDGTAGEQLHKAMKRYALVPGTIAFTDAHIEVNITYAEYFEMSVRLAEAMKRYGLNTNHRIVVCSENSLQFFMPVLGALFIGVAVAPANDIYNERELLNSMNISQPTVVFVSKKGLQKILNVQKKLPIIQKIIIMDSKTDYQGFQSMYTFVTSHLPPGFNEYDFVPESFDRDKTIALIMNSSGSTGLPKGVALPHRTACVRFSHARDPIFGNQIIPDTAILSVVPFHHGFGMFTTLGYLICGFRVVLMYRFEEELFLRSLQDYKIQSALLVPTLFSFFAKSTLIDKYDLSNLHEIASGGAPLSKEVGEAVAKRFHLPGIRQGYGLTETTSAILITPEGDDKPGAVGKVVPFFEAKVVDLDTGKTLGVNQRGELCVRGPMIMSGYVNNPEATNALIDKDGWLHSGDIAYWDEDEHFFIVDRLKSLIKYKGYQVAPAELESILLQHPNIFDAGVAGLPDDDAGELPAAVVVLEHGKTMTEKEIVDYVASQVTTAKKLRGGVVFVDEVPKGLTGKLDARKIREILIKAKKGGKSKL", "assay": "inhibition of purified FLuc reporter enzyme – biochemical, luminescence, ATPLite, artefact control for luciferase-based inhibitor screens, primary screen (AID 1006)", "settings": "ATPLite firefly luciferase biochemical luminescence, 10 min; at 10 µM; stronger effect = higher value"}
{"smiles": "CCCOC(=O)Nc1ccccc1C(N)=O", "inhibition": "-2.5%"}
{"smiles": "COc1ccc(/C=C/C(=O)Nc2cccnc2)cc1OC", "inhibition": "13%"}
{"smiles": "O=C1N=C(N2CCCC2)S/C1=C\\c1cccc(Br)c1", "inhibition": "-4.4%"}
{"smiles": "N/C(=N\\OC(=O)/C=C/c1ccccc1)c1ccc(Br)cc1", "inhibition": "-0.5%"}
{"smiles": "CCCCOc1ccc(-c2nnc(-c3ccco3)o2)cc1", "inhibition": "25.4%"}
{"smiles": "Fc1ccccc1Cc1ccc(Cl)nn1", "inhibition": "-5.5%"}
{"smiles": "CCNC(=O)CCc1nc(-c2ccc(C(C)(C)C)cc2)no1", "inhibition": "52.3% (active)"}
{"smiles": "Cc1ccc(NC(=O)CNCc2ccccn2)cc1S(=O)(=O)N(C)C", "inhibition": "-1.9%"}
{"smiles": "C1=C(CCNc2ncnc3c2cnn3-c2ccccc2)CCCC1", "inhibition": "10.5%"}
{"smiles": "O=C(Nc1ccc(NC(=O)c2cccs2)cn1)c1ccco1", "inhibition": "83.2% (active)"}
{"smiles": "O=C1/C(=C/c2cccs2)CCc2ccccc21", "inhibition": "76% (active)"}
{"smiles": "CC(C)=C1SC(N2CCN(c3cccc(C)c3)CC2)=NC1=O", "inhibition": "-5.6%"}
{"smiles": "CCc1cc2c(=O)c(-c3nc4ccccc4n3C)c(CCCC(=O)O)oc2cc1OC(=O)C(C)(C)C", "inhibition": "2.4%"}
{"smiles": "CC(C)(C)c1nnc(N/N=C/c2ccc(O)cc2)n(N)c1=O", "inhibition": "17.8%"}
{"smiles": "O=C(O)/C=C/c1cn(-c2ccccc2)nc1-c1cccs1", "inhibition": "18%"}
{"smiles": "c1ccc(-c2cn3cccnc3n2)cc1", "inhibition": "2.6%"}
{"smiles": "COc1cc(/C=N/NC(=O)c2ccccc2)ccc1OS(=O)(=O)c1ccccc1", "inhibition": "-2.6%"}
{"smiles": "COc1ccc(Cl)cc1NC(=O)Cn1nc(-c2ccc(C)cc2)n(C)c1=S", "inhibition": "-5.1%"}
{"smiles": "CN(C)c1nccc(NCc2ccccc2)c1C#N", "inhibition": "-1.3%"}
{"smiles": "Cn1cc(CCC(=O)N2CCCC(C(=O)c3ccc(C(C)(C)C)cc3)C2)cn1", "note": "(stereo not given)", "inhibition": "1.3%"}
{"smiles": "COc1cc(NC(=O)COc2ccccc2Cl)ccc1NC(=O)C(C)C", "inhibition": "-2.5%"}
{"smiles": "N/C(=N\\OC(=O)c1cc(-c2ccccc2)nc2ccccc12)c1ccncc1", "inhibition": "1.6%"}
{"smiles": "COc1cc(/C=N/Nc2nn3cnnc3c3ccccc23)cc(OC)c1OC", "inhibition": "84.1% (active)"}
{"smiles": "COc1ccc(C(=O)Nc2ccc3c(c2)OCO3)cc1OC", "inhibition": "28.8%"}
{"smiles": "CN1C(=O)/C(=C\\c2cc(Br)cs2)c2ccccc21", "inhibition": "32.4%"}
{"smiles": "O=C(c1cc(Cl)cc(Cl)c1)N1CCC(=O)N(C(COCc2ccccc2)Cc2ccccc2)CC1", "note": "(stereo not given)", "inhibition": "-9.5%"}
{"smiles": "COc1ccccc1OCc1nc2ccccc2s1", "inhibition": "57.9% (active)"}
{"smiles": "CCC1C/C(=C/c2cccs2)C(=O)/C(=C/c2cccs2)C1", "note": "(stereo not given)", "inhibition": "-5.8%"}
{"smiles": "O=c1oc(/C=C/c2ccccc2)nc2ccccc12", "inhibition": "80.5% (active)"}
{"smiles": "O=C(CSc1nc2ccccc2[nH]1)c1cccs1", "inhibition": "5.4%"}
{"smiles": "COC(=O)NNC(=O)C1CCC(C)CC1", "note": "(stereo not given)", "inhibition": "-4.8%"}
{"smiles": "OC(CNCc1ccc(Cl)c(Cl)c1)c1ccccc1", "note": "(stereo not given)", "inhibition": "-8.3%"}
{"smiles": "COc1cc(CN2CCNC(=O)C2CC(=O)NCCc2ncccc2C)cc(OC)c1", "note": "(stereo not given)", "inhibition": "-1.3%"}
{"smiles": "CC1(C)C2CC=C(/C=N/NC(=O)C3CC3)C1C2", "note": "(stereo not given)", "inhibition": "-0.4%"}
{"smiles": "Cc1ccc(S(=O)(=O)Nc2nc(N)n(-c3ccccc3)n2)cc1", "inhibition": "-5.1%"}
{"smiles": "Oc1ccc(N=Cc2sc3ccccc3c2Cl)cc1", "inhibition": "65.5% (active)"}
{"smiles": "CC(=O)Nc1ccccc1NC(=O)c1cc(C)cc(C)c1", "inhibition": "-8.5%"}
{"smiles": "CC/C(Cc1ccccc1)=N/NC(=O)CCn1nnc2ccccc21", "inhibition": "-3.6%"}
{"smiles": "CC(C)(c1ccccc1)c1ccc(OCCN)cc1", "inhibition": "-11.4%"}
{"smiles": "COc1cccc(C(=O)Nc2cc3c(cc2Br)OCCCO3)c1", "inhibition": "64.3% (active)"}
{"smiles": "Cc1ccc(C)c(Cn2nnc3c(=O)[nH]c(C(=O)Nc4ccc(F)cc4)nc32)c1", "inhibition": "-10.1%"}
{"smiles": "O=C(Cn1c(N2CCN(C/C=C/c3ccccc3)CC2)nc2ccccc21)c1ccccc1", "inhibition": "-2.2%"}
{"smiles": "COc1ccc(-c2noc(-c3cccc(OC)c3OC)n2)cc1OC", "inhibition": "48.7%"}
{"smiles": "CCOC(=O)C1=C(CC)Nc2ccccc2N=C1N", "inhibition": "-6.8%"}
{"smiles": "O=C(c1cn2ccccc2n1)N1CCc2c([nH]c3ccccc23)C1c1ccccn1", "note": "(stereo not given)", "inhibition": "1%"}
{"smiles": "CCCOc1ccc(C(=O)NCCc2ccccc2)cc1", "inhibition": "70.6% (active)"}
{"smiles": "Cc1cc(C(=O)N/N=C/c2ccccc2[N+](=O)[O-])c(C)o1", "inhibition": "32.2%"}
{"smiles": "c1ccc2[nH]c(-c3nc4ccccc4[nH]3)nc2c1", "inhibition": "58.7% (active)"}
{"smiles": "Cc1ccc(-c2cc(N)on2)cc1", "inhibition": "17.5%"}
{"smiles": "CCN(CC)C(=O)Oc1ccc(OC(=O)N(CC)CC)cc1", "inhibition": "1.5%"}
{"smiles": "CN(C)/N=C/c1cn(-c2ccccc2)nc1-c1cccnc1", "inhibition": "5.7%"}
{"smiles": "CC(NC(=S)NC1CCCCC1)C(c1ccccc1)N1CCOCC1", "note": "(stereo not given)", "inhibition": "-6%"}
{"smiles": "O=c1c2c(nc3cc(-c4cccc(Cl)c4)[nH]n13)CCCC2", "inhibition": "74.9% (active)"}
{"smiles": "Cc1cccc(C2=N/C(=C/c3cccs3)C(=O)O2)c1", "inhibition": "88.5% (active)"}
{"smiles": "COc1ccc(-c2nc(-c3ccccc3)no2)c(OC)c1", "inhibition": "85.4% (active)"}
{"smiles": "CSCCC(Nc1nc2ccccc2s1)C(=O)O", "note": "(stereo not given)", "inhibition": "-2%"}
{"smiles": "Nc1ccc(-c2nnc(-c3ccc(-c4ccccc4)cc3)o2)cc1", "inhibition": "3.7%"}
{"smiles": "CCOC(=O)c1nn(-c2ccccc2F)c2nc(Nc3ccccc3)cc(=O)n12", "inhibition": "-2.4%"}
{"smiles": "Cc1cccc(-c2noc(-c3ccc(F)cc3)n2)c1", "inhibition": "59.9% (active)"}
{"smiles": "CCOc1ccc(Nc2nc(Cl)nc(N3CCN(c4ccc(OC)cc4)CC3)n2)cc1", "inhibition": "-4.4%"}
{"smiles": "Brc1ccc(-c2csc(N/N=C/c3ccc4c(c3)OCO4)n2)cc1", "inhibition": "-0.1%"}
{"smiles": "Cc1ccc2nc(COc3ccc(N(C)S(=O)(=O)c4ccccc4)cc3)cc(=O)n2c1", "inhibition": "-4.2%"}
{"smiles": "CCO[C@H]1OC(C(=O)Nc2ccccc2)=C[C@@H](C2CC2)[C@@H]1CCCO", "inhibition": "-0.3%"}
{"smiles": "CC(C)C(=O)OCC(=O)Nc1ccc2c(c1)CCC2", "inhibition": "8.9%"}
{"smiles": "Cc1cc(C(=O)CCl)c(C)n1CC1COc2ccccc2O1", "note": "(stereo not given)", "inhibition": "-0.3%"}
